Activity data for 40 compounds are collected here from PubChem BioAssay.

For the experiment, the target named is Tumor necrosis factor receptor superfamily member 10B (Homo sapiens) (UniProt O14763). Description: viability loss of caspase-8 NB7 cells with TRAIL – with/without TRAIL, luminescence panel, confirmation (AID 651596). The settings on record: NB7 neuroblastoma + caspase-8, TRAIL sensitization, NB7 Caspase-8, with TRAIL, mean of runs, at 10 µM, stronger effect = higher value.
Sequence of Tumor necrosis factor receptor superfamily member 10B (Homo sapiens) (O14763 whole entry, looked up): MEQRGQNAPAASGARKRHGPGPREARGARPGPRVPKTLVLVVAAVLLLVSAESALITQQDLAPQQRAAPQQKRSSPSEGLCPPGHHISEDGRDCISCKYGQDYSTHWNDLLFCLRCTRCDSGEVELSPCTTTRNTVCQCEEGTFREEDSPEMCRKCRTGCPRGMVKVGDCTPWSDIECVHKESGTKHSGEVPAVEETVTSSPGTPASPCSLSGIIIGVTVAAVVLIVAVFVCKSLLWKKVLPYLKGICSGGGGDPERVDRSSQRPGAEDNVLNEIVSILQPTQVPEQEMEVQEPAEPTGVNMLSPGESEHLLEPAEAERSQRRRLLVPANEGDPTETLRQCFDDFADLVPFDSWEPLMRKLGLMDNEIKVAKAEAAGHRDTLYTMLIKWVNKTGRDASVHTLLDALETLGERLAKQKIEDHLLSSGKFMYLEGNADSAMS
Regarding `CCC1CCCCN1Cc1nc(Cc2ccccc2Cl)no1` (stereo not given), the activity is -9.55%.

Regarding `COc1ccc(C(=O)Nc2ccccc2C(=O)N/N=C/c2ccncc2)cc1OC`, the activity was found to be 97.7%.

In the case of `NC(=S)NN=C1c2ccccc2-c2c(F)c(F)c(F)c(F)c21`, the activity is 72.1%.

For the compound `COc1ccc(-c2cn3cc(C)ccc3n2)cc1Br`, the activity amounted to 82.2%.

With `O=C(Nc1ccc(NC(=O)C2CC2)cc1)c1ccco1`, the activity worked out at 44%.

`Cc1ccc(NC(=O)C(=O)Nc2ccccn2)cc1`: the activity came out at 75.7%.

Take `Cc1ccc2nc(NC(=S)NC(=O)c3ccco3)sc2c1`: the activity is 77.9%.

Turning to `O=C(CCl)N(c1ccccc1)c1c[nH]c2ccccc12`, the activity turned out to be 99.5%.

On to `O=C(Nc1ccc(NC(=O)c2ccco2)nc1)c1ccco1`, for which the activity was found to be 71.2%.

In the case of `CCCCCCCCC(c1nc2ccccc2[nH]1)N1CCN=C1c1cc2ccccc2[nH]1` (stereo not given), the activity came out at 54.9%.

`COCCNC(=O)c1ccc2c3n(nc2c1)-c1ccccc1CO3`: the activity turned out to be 67.6%.

Regarding `CC(C)c1ccc(-n2c(-c3ccccc3)c[n+]3c2CCc2ccccc2-3)cc1`, the activity was found to be 77%.

For the compound `CC(C)(C)c1ccc(/C=N/NC(=O)c2ccccn2)cc1`, the activity is 83.5%.

Regarding `N#Cc1c(C#N)c(SSc2c(C#N)c(C#N)c(N)n2-c2ccccc2)n(-c2ccccc2)c1N`, the activity was -0.075%.

With `Cc1cccc(NC(=S)NC(=O)c2ccc(-c3ccccc3)cc2)n1`, the activity is 55.5%.

For the compound `CC(C)(C)NCCC(O)c1cc(C(F)(F)F)nc2c(C(F)(F)F)cccc12` (stereo not given), the activity amounted to 97.5%.

Turning to `CCCc1c(C(=O)N/N=C/C=C/c2ccccc2)nnn1-c1nonc1N`, the activity amounted to 47.5%.

On to `O=C(NC(=S)Nc1nc2ccccc2s1)c1cccs1`, for which the activity was determined as 83.1%.

Consider `Cc1nc2sc(-c3ccccc3)cc2c(=O)[nH]1`, for which the activity stood at 74.1%.

With `CCC(C)c1ccc(NC(=O)c2cccs2)cc1` (stereo not given), the activity came out at 72.8%.

For `CCOc1cc(CNCCc2ccc(S(N)(=O)=O)cc2)ccc1OCc1ccc(Cl)cc1`, the activity was 65.4%.

In the case of `Cn1c(N)c(C(=O)COC(=O)c2cc(S(=O)(=O)N3CCOCC3)ccc2F)c(=O)n(C)c1=O`, the activity worked out at 90.6%.

For `COc1ccc(-c2cc(C(=O)N3CCCC3)no2)cc1`, the activity stood at 64.9%.

As for `Cc1nnc(SCC(=O)Nc2ccc(-c3nc4ccccc4s3)cc2)s1`, the activity was 51.9%.

`C=CCOC(=O)c1sc(NC(=O)c2ccco2)nc1C`: the activity stood at 39.1%.

For the compound `COc1cccc(-n2c(SCC(=O)N3CCCCC3)nc3c([nH]c4ccccc43)c2=O)c1`, the activity was determined as 28.7%.

For the compound `C=CCN=c1scc(-c2ccccc2)n1/N=C/c1ccccn1`, the activity turned out to be 37.6%.

For the compound `O=C(CN(Cc1ccccc1)C(=O)CCl)c1cccc(Br)c1`, the activity turned out to be 99.3%.

Turning to `O=C(/C=C/c1ccco1)Nc1scc(-c2ccccc2)c1C(=O)O`, the activity was found to be 51.9%.

Consider `CC(=O)Oc1ccccc1C(=O)C=Cc1cccc([N+](=O)[O-])c1`, for which the activity amounted to 36.3%.

Take `CC[C@H]1CN2CCc3cc(OC)c(OC)cc3C2C[C@@H]1C[C@H]1NCCc2cc(OC)c(OC)cc21` (stereo not given in full): the activity was 70%.

For `COc1ccc(-c2sc3ccccc3c2-c2ccc(OCCN(C)C)cc2)cc1`, the activity was 52.4%.

Take `O=C(CSc1nc2ccccc2c(=O)[nH]1)Nc1ccc([N+](=O)[O-])cc1`: the activity turned out to be 35.1%.

With `O=C(N/N=C/C=C/c1ccccc1)c1cc2c(ccc3ccccc32)o1`, the activity is 62.1%.

With `c1ccc(-n2nnc3c(N4CCOCC4)ncnc32)cc1`, the activity is 74.7%.

Consider `Cc1ccn(-c2ccc(NC(=O)c3cccs3)cc2)n1`, for which the activity amounted to 59.7%.

In the case of `CC1CCC(C(C)C)C(OC(=O)Cn2c(-c3ccc(Cl)cc3)[n+](C)c3ccccc32)C1` (stereo not given), the activity was determined as 76.7%.

Turning to `C(=Cc1nc2ccccc2o1)c1ccc2c(c1)OCO2`, the activity is 86.1%.

Take `Nc1c2c(nc3sc4c(c13)CCCCC4)CCCCC2`: the activity was 48.1%.

Turning to `Cc1cc(NCCCn2ccnc2)n2ncc(-c3ccc(Cl)cc3)c2n1`, the activity is 45.8%.
